Compounds with a hit are over-represented: about 2.4% of the library has one in this group of screens.
aSyn rescue – qHTS of alpha-syn Inhibitors. Potency, µM (titrated, usually from 46.1 µM), inactives show top-dose growth rescue (activation), most hits filed as activators. hit rate 0.14% among 370,000. Yeast expressing alpha-synuclein, growth rescue, BacTiter-Glo, 24 h; also: % of control where 0% means no effect; nearly all actives have a fitted effect of over 65% in size
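Readout is rescue of growth in alpha-synuclein-expressing yeast, so inhibitors of toxicity appear as activators. Growth after 24 hr at 30 deg C in galactose medium is quantified by luminescence.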
AT treatment – qHTS Assay for Identifying a Potential Treatment of Ataxia-Telangiectasia. F2112 A-T fibroblasts, KAP-1 phosphorylation AlphaLISA; neocarzinostatin DNA damage 30 min before lysis. Potency, µM (highest dose often 57.5 µM), for inactives: at the highest dose activation, actives largely listed as activators. hit rate 0.19% among 320,000; also: % of control where 0% means no effect; nearly all actives have a fitted effect of over 45% in size
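hTERT-immortalized A-T patient fibroblasts (F2112), 500 cells/well in OPTI-MEM, 1% FBS, got compounds for 60 min, then NCS for 30 min at 37C. Lysates were then assayed for phospho-KAP-1 by AlphaLISA (anti-pKAP1 donor, anti-KAP1 acceptor beads), 6 hr at 25C.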
Mito fusion act – qHTS Assay for Small Molecule Inhibitors of Mitochondrial Division or Activators of Mitochondrial Fusion | hit rate 0.23% among 320,000 | S. cerevisiae fusion-defective mutant growth rescue, CellTiterGlo 48 h | Potency, µM (highest dose often 46.1 µM), for the others: at the highest dose growth rescue (activation), most hits filed as activators | AID 485298, 2010; also: % of control where 0% means no effect; nearly all actives have a fitted effect of over 45% in size
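Read-out: ATP-based luminescence (CellTiterGlo, 10 min ambient) reporting growth of fusion-defective ts yeast after 48 hours at 37C on glycerol/ethanol YPEG medium in the presence of compound.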
TDP-43 yeast inh – qHTS of TDP-43 Inhibitors. TDP-43 expressing yeast growth rescue, BacTiter-Glo, 24 h. Potency, µM (doses to about 46.1 µM), for the others: at the highest dose growth rescue (activation), actives largely listed as activators. hit rate 1.8% among 410,000. AID 652104, 2013; also: % of control where 0% means no effect; nearly all actives have a fitted effect of over 50% in size
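Growth rescue of TDP-43-toxic yeast measured as ATP luminescence (BacTiter-Glo). Cells grown to mid-log in raffinose, induced in galactose at OD600=0.02, exposed to compound 24 hr at 30 deg C.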
Abeta rescue – qHTS for compounds that reverse cellular toxicity of Amyloid beta (A-beta) peptide in yeast: Primary Screen | yeast expressing A-beta42, growth rescue, OD600, 48 h; response scale: 0% DMSO, 100% iron-clioquinol control | Potency, µM (titrated, usually from 46.1 µM), usual class: activators | hit rate 0.063% among 410,000; also: nearly all actives have a fitted effect of over 55% in size
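Growth rescue measured by 600 nm absorbance after 48 h yeast culture at 30 C with compound. Values normalized between DMSO and an equimolar ferric chloride plus clioquinol control.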
FUS yeast rescue – qHTS for Suppressors of FUS Proteinopathy: Primary screen using FUS-linked yeast assay | S. cerevisiae FUS-expressing, growth rescue, OD600, 24 h | Potency, µM (series often up to 76.6 µM), most hits filed as activators | hit rate 0.24% among 390,000 | AID 1347120, 2019;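 also: plate controls were DMSO vehicle for no effect and reference control for full effect; nearly all actives have a fitted effect of over 55% in size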
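Steps: raffinose overnight preculture; dilution to OD 0.005 in 2% galactose minimal medium; compound addition (concentration series); 24hr at 30C, 99% humidity; absorbance read at 600 nm.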
Active calls of the source: *; i = inactive; u = inconclusive; x = no result shown; ! = not active in a repeat; [ ] = dose if it differs, or a comment. Calls follow the shape of the dose curve; as a rule, active = well fitted curve in the direction sought with a large enough effect; inconclusive = small, poorly fitted or top-dose-only effect, or another doubt; inactive = no such curve, though single readings can be large; an effect the other way counts as inactive or inconclusive. Potency is read from the fitted curve at half-maximal effect.

SMILES	aSyn rescue	AT treatment	Mito fusion act	TDP-43 yeast inh	Abeta rescue	FUS yeast rescue
COc1ccc(-c2csc(Nc3cc(C)ccn3)n2)cc1C	-35%	29%	8%	u	i	i
Cc1ccccc1Nc1nnc(SCC(=O)Nc2ccccc2[N+](=O)[O-])s1	5%	5%	11%	16µM*	i	i
CC(C)C(C(=O)Nc1ccccc1)N1C(=O)c2ccccc2C1=O (stereo not drawn)	8%	2%	1%	16µM*	i	i
COc1ccccc1[C@H]1C(c2cccc(Cl)c2)=NN(c2ccccc2)[C@@H]1CO	-1%	10µM*	x	20µM*	i	u
Cc1csc2ncc(C(=O)NCc3ccc4c(c3)OCO4)c(=O)n12	0%	3%	-20%	10µM*	i	i
C=Cc1ccc(Cn2nc(-c3ccccc3)ccc2=O)cc1	u	-4%	18%	11µM*	i	u
C=C(c1nc2ccccc2s1)C1Cc2cccc3c2N(CCC3)C1 (stereo not drawn)	-78%	x	x	x	x	x
CCN1CCN(C(=O)Cn2ncc3c4ccccc4n(Cc4ccccc4F)c3c2=O)CC1	x	x	x	0%[9.22 µM]	i	i
CC(=O)Nc1cccc(C(=O)/C=C/c2cccs2)c1	2%	u	10µM*	23%	i	x
CNc1nc(N2CCCN(C)CC2)nc2cc(OC)c(OC)cc12	-7%	x	x	x	x	x
Clc1ccc(COn2c(-c3ccc(Cl)cc3)nc3ccccc32)cc1	2%	1%	-8%	21%	i	i
COc1ccc(CCN(C)C(=O)c2cc(-c3ccc(C)cc3)nc3ccccc23)cc1OC	-15%	x	x	0%	i	i
O=C1CCCc2c1[nH]c1ccccc21	0%	0%	5%	21%	i	i
O=C1/C(=C\c2ccc([N+](=O)[O-])cc2)CCc2ccccc21	-8%	-5%	-3%	u	i	i
CC1CCC2(CC1)CCN(CCCOC(=O)NCc1ccc(Cl)cc1)C2=O (stereo not drawn)	x	x	x	x	x	i
CCN(CC)c1ccc(C=NNC(=O)Cc2cc(=O)[nH][nH]2)c(O)c1	x	x	x	x	x	i
CCn1cnc2c1c(=O)n(Cc1cccc(Br)c1)c(=O)n2Cc1ccccc1	0%	-1%	u	22µM*	i	i
O=S(=O)(NCCSc1ccc(Cl)cc1)c1ccc(F)cc1	23%	7%	12%	14µM*	i	i
CC(C)(C)c1cc(C(=O)Nc2ccc(F)cc2)n(Cc2ccc(F)cc2)n1	-11%	-2%	7%	20µM*	u	i
NC(=O)N/N=C/C=C/c1ccccc1	-19%	-3%	-1%	4µM*	i	i
O=C(NCCc1ccccc1Cl)c1sc2ncccc2c1-n1cccc1	x	x	x	18µM*	i	u
O=C(CNCc1ccccc1)Nc1ccccc1-c1ccccc1	0%	4%	16%	-1%	i	i
O=C(CC1CC2CCC1C2)Nc1nc(-c2ccccn2)cs1 (stereo not drawn)	25µM*	1%	-9%	18µM*	14µM*	i
Nc1ccc(NC(=O)c2cccc(C(=O)Nc3ccc(N)cc3Cl)c2)c(Cl)c1	-1%	13%	7%	-16%	i	11µM*!
Cc1ccc(Cc2c[nH]c(=S)s2)cc1	1%	1%	0%	11µM*	i	i
SMILES	aSyn rescue	AT treatment	Mito fusion act	TDP-43 yeast inh	Abeta rescue	FUS yeast rescue
COC(=O)c1cccc(CN2C(=O)SC(Nc3ccccc3C)C2=O)c1 (stereo not drawn)	x	x	x	u	i	i
CCOC(=O)CC[C@@]1(C(=O)OCC)C[C@@H](CC(=O)NCCCN2CCCC2=O)C(=O)N2CCCC=C21	x	x	x	x	x	i
COc1cc(OC)cc(C(=O)NCCc2csc(-c3ccc(C(F)(F)F)cc3)n2)c1	x	x	x	18µM*	i	i
CCOc1ccc(CCNC(=O)c2cc3cccc4c3n2CCS4)cc1	x	x	x	10%	i	i
C/C(=N\NC(=O)Cc1cc(=O)[nH][nH]1)c1ccc([N+](=O)[O-])cc1	x	x	x	x	x	i
Cc1ccc(CCNC(=O)c2c(C)nn(-c3ccc(F)cc3)c2-n2cccc2)cc1	8%	x	x	22µM*	i	i
COC(=O)c1cccc(CN2C(=O)SC(Nc3ccc(C)cc3)C2=O)c1 (stereo not drawn)	13%	1%	0%	22%	u	i
CCSc1nccc(-c2nn(-c3ccc(C)cc3)ccc2=O)n1	1%	-3%	2%	11%	i	i
O=C(NCc1cccnc1)O[C@H]1CC[C@@]23CCCN2C(=O)CCC[C@H]3C1	x	x	x	x	x	i
O=c1c(C(c2ccc(Cl)cc2)c2c(O)nc3n(c2=O)CCS3)c(O)nc2n1CCS2	-1%	-8%	-2%	-7%	i	i
CCCC1CCC2(CC1)CCC2OC(=S)Nc1ccccc1 (stereo not drawn)	x	x	x	x	x	i
CC(C)C[C@H]1COc2cc(Br)ccc2S(=O)(=O)N1Cc1cn(Cc2ccco2)nn1	x	x	x	x	x	i
CC(=O)Nc1nc(COc2ccc3ccccc3c2)cs1	x	x	1%	7.1µM*	i	i
Cc1cc(/C=N/NC(N)=S)c(C)n1-c1cccc(Cl)c1	17%	3%	3%	2%[0.397 µM]	10µM*	i

Assay outcomes: PubChem BioAssay, National Center for Advancing Translational Sciences (NCATS)
